# Source: ChEMBL document CHEMBL4513216, “Probing the Open Global Health Chemical Diversity Library for Multistage-Active Starting Points for Next-Generation Antimalarials” (ACS Infect Dis, 2020)
# The campaign covered roughly 69,000 compounds. About 8,600 (12%) showed an effect of 50% or more. The sample holds strong results, similar compounds and a random draw of the others, so the mix is not that of the screen.
# System: Plasmodium berghei
# Experiment: Screen against P. berghei liver stage (PbLuc), transformed with Luciferase, at 10uM
# Type: functional, HepG2
# Conditions: tested at 10 uM
row,SMILES,INHIBITION [%]
1,FC(F)(F)c1cccc(N2CCC(NCc3cccnc3)CC2)c1,71.2
2,CN(C)C1(CNC(=O)CC=Cc2ccc(F)cc2)CCOCC1,-18
3,CC1c2ncc(COc3cccnc3)n2CCN1Cc1ccco1 (stereo unspecified),54.8
4,Cc1nc(-c2ccsc2)ccc1C(=O)NCCC(=O)N1CCCC1,49.6
5,COCCNC(=O)C1(Cc2ccccc2-c2ccncc2)CCOCC1,40
6,CC(=O)N1CCC2(CC1)c1ncc(-c3ccccc3)n1CCN2C(C)=O,-15.3
7,CC(C)NC(=O)c1cccc(NC(=O)CCCc2nc(C(C)C)no2)c1,-8.87
8,O=C(CCc1cc2n(n1)CCN(CCCn1cccc1)C2)N1CCCC1,-1.54
9,Cc1nc([C@@H]2C[C@H]3CN(Cc4scnc4C)C[C@H]3O2)no1,-35.2
10,Cc1ccc(CCCC(=O)N2CCC(CS(N)(=O)=O)CC2)s1,-0.554
11,O=C1CC(c2cccc(Cl)c2)c2snc(C(=O)O)c2N1 (stereo unspecified),55.7
12,Cc1ncsc1C(=O)N1CCCC1c1c(C)nn(C)c1Cl (stereo unspecified),-0.96
13,Cc1nc(C)n(C2CCCN(C(=O)COc3cccc(C#N)c3)C2)n1 (stereo unspecified),22.3
14,CNc1nc2cn(CCc3ccc(F)cc3)c(=O)c-2c[nH]1,45.8
15,Cc1ccccc1-c1cncc(C2CCN(CC(=O)N(C)C)CC2)n1,-0.371
16,Cc1nc2c(c(NC(C)C)n1)CCN(C(=O)c1ccno1)CC2,49.1
17,Cc1cc(C)c(C(=O)N2CCOC(CCN(C)C)C2)o1 (stereo unspecified),-5.12
18,CCn1c(CN2CCN(CCO)CC2)nc2c(F)cccc21,24.95
19,Cc1cnn(CC2CCCN2CC(=O)Nc2nccs2)c1 (stereo unspecified),-12.1
20,CCOC(=O)c1ccc(N2CCN(Cc3c(C)nn(C)c3Cl)CC2)nc1,74.9
21,COCCn1cncc1-c1nc2c([nH]1)CC(C)(C)CNC2=O,-27.6
22,Cc1cc(-c2ccc(=O)n(C3CCN(S(C)(=O)=O)CC3)n2)c(C)o1,-8.58
23,CN(C)CCCNCCC(Cc1ccccc1)C1CCOC(C)(C)C1 (stereo unspecified),56.7
24,COC(=O)CCNC(=O)c1cnc(Cc2ccc(F)cc2)s1,18.3
25,O=C(Cn1cnc2ccccc2c1=O)Nc1cc(C2CC2)n[nH]1,89.4
26,COC(=O)c1ccc(CNCc2cn(C)nc2C)cc1,70.8

row,SMILES,INHIBITION [%]
1,N#Cc1cccc(N2CCC3(CC2)Nc2ccccc2NC3=O)n1,14.3
2,CCN(CC)c1nc2sc(C(=O)N3CCNC(=O)C3)cc2s1,-81.7
3,CCNC(=O)N1CCc2ccc(NC(=O)NCC3CC3)cc21,10.7
4,COc1ccc2c(c1)OCC(CNc1cc(N)nc(SC)n1)C2 (stereo unspecified),69.8
5,Cn1ccnc1CN1CCO[C@H]2C(CNC(=O)c3ccco3)CC[C@@H]21 (stereo partly specified),16.9
6,COCCN1CC[C@H](O)[C@@H]1Cc1ccccc1,0.79
7,COC(=O)CCn1ccc(=O)c2cc(OC)ccc21,-80.3
8,Cc1cc(NC(=O)C(C)Cn2cncn2)no1 (stereo unspecified),-1.445
9,Cc1nccc(N2CCCC(c3nnc(Cn4ccnc4C)n3C)C2)n1 (stereo unspecified),1.74
10,NC(=O)C(NC1CCN(CC2CCCCC2)CC1)c1ccc(F)cc1 (stereo unspecified),-55.1
11,Cc1nc(CN2CCC3(CCN(c4ncc(F)cn4)C3)C2=O)cs1 (stereo unspecified),-23.7
12,O=S(=O)(Nc1cnc(N2CCCC2)nc1)c1ccc(C(F)(F)F)cc1,37.3
13,Cc1cccc(C)c1-c1cc(NCCO)nc2[nH]ccc12,45
14,Cc1cnc(C)c(N2CCC3(CCCN(C4CCOCC4)C3=O)C2)n1 (stereo unspecified),-30
15,CC(C)CC(=O)NC1CC2(CCN(CCF)CC2)Oc2ccccc21 (stereo unspecified),34.6
16,CC(C)N1CC(NC(=O)c2ccc(Cl)s2)CC1=O (stereo unspecified),83.8
17,Cc1nc(N2CCC(C(O)c3nccn3C)CC2)c2cccnc2n1 (stereo unspecified),-11.6
18,Cn1ccnc1CN1CCC2(CC1)CN(Cc1ccccc1)C(=O)CO2,33
19,CN1N=C(C(=O)N2CCCC(n3cccn3)C2)CCC1=O (stereo unspecified),11.9
20,Cc1nn(C)c(Cl)c1C1CCCN1Cc1ccccn1 (stereo unspecified),8.64
21,Cc1ccc(-c2nnc(CN3CCn4c(nnc4C4CC4)C3)o2)cc1,52.3
22,OC(c1ccccn1)C1CCN(Cc2cc3n(n2)CCCNC3)CC1 (stereo unspecified),51.2
23,CCN(CC1CC1)C(=O)NCc1nnc2n1CCC2,45.3
24,Cc1ccc2c(c1)C1(CCNCC1)CC2OCC1CC1 (stereo unspecified),-26.5
25,O=C(NCc1cccnc1)[C@@H]1C[C@@H]2CCN(c3ncc(F)cn3)C[C@@H]2O1,-9.71
